Assay results as given in PubChem BioAssay (NCI).
The panel holds about 83,000 compounds, 20% with a hit somewhere; the sample as a whole holds those more often.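 Plates (96-well) were seeded with cells, treated with compound at one concentration, and incubated for 48 hours before percent growth was determined.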 Activity calls are given as the source filed them. The calls were made as follows: active = growth percent below 10; inactive = the rest.

These molecules were tested on M14 melanoma (assay: NCI-60 one-dose screen, 48 h (100 = growth as untreated, 0 = no growth, -100 = all killed)). Settings: 10 µM unless noted.

Question: With `CC(=O)C(CO)C(=O)Nc1ccccc1` (centres undefined) as the molecule, how does the growth read?
Answer: 99.5% (inactive)

Question: Which growth does the source give for `Cc1nc2ccccc2c(=O)n1-c1cccc(OCc2cn(-c3cccc(O)c3)nn2)c1` here?
Answer: 94.4% (inactive)

Question: `CCCCCCCCCCN1CC2CCCCC2C1` (centres undefined) was tested. Which growth did it give?
Answer: 73.3% (inactive)

Question: How did the growth turn out when `CCCCN(CCC)CCCCCCCCCCN1CCCc2ccccc21` was run?
Answer: 88.6% (inactive)

Question: For `O=C1C(Cl)=C(Nc2ccc(Nc3ccccc3)c(NC3=C(Cl)C(=O)c4ccccc4C3=O)c2)C(=O)c2ccccc21`, which growth is on record?
Answer: 118% (inactive)

Question: Which growth does the source give for `COc1cccc(CNC(=O)c2cccc(C3CC(=O)c4c(cc(OC)c(OC)c4OC)O3)c2)c1` (centres undefined) here?
Answer: 41% (inactive)

Question: Which growth does the source give for `COC(=O)C1CC(=O)N(C(=O)Nc2ccc(Cl)cc2Cl)C1` (centres undefined) here?
Answer: 94.1% (inactive)

Question: Which growth does the source give for `O=C(/C=C\c1ccc(NCc2ccc(C(=O)O)cc2)cc1)CCl` here?
Answer: 90.7% (inactive)

Question: For `CC1(C)NC(=S)NC1=O`, which growth is on record?
Answer: 98.5% (inactive)

Question: How did the growth turn out when `Cc1ccc(C(=O)Nc2ccc(CN3CCN(C)CC3)c(C(F)(F)F)c2)cc1C#Cc1cncc2ncccc12` was run?
Answer: -89.5% (active)

Question: Which growth does the source give for `COc1ccc(-c2nc(N)n(C(=S)Nc3ccccc3)n2)cc1` here?
Answer: 98.8% (inactive)

Question: `O=C(O)c1ccc(-c2nn(-c3ccc(C(=O)O)cc3)cc2CNc2ccc(Br)cc2)cc1` was tested. Which growth did it give?
Answer: 97.6% (inactive)

Question: With `CCS(=O)(=O)N[C@@H]1O[C@H](COC(C)=O)C(OC(C)=O)[C@H](OC(C)=O)C1OC(C)=O` (some centres undefined) as the molecule, how does the growth read?
Answer: 109% (inactive)

Question: With `CCC(C)(C)c1ccc(OCCCCCCN2CCN(c3ccc(C)c(Cl)c3)CC2)cc1` as the molecule, how does the growth read?
Answer: 93.7% (inactive)

Question: For `Cc1ncc(C(=O)Nc2ccc(CN3CCN(C)CC3)c(C(F)(F)F)c2)cc1C#Cc1c(N)ncc2ccccc12`, which growth is on record?
Answer: -86.1% (active)

Question: Which growth does the source give for `COc1ccc2cnc(N)c(C#Cc3cc(C(=O)Nc4ccc(CN5CCN(C)CC5)c(C(F)(F)F)c4)cnc3C)c2c1` here?
Answer: 7.97% (active)

Question: Which growth does the source give for `COc1ccc(-c2nc(SCC(C)C)nc(Nc3ccc(C(=O)O)cc3)c2C#N)cc1` here?
Answer: 93% (inactive)

Question: `CCCCCCCCCCCCCCCCC(=O)O.CCCCCCCCCCCCCCCCCC(=O)O.CCCCCCCCCCCCCCCCCC(=O)O.CCCCCCCCCCCCCCCCCC(=O)O.CCCCCCCCCCCCCCCCCC(=O)O.CO[CH-]OC12COC1CC(O)C1(C)C(O)C(OC(C)O)C3=C(C)C(OC(=O)C(O)C([NH-])c4ccccc4)CC(O)(C(OC(=O)c4ccccc4)C21)C3(C)C.[Cu+].[Zn].[Zn].[Zn].[Zn].[Zn]` (centres undefined) was tested. Which growth did it give?
Answer: 35.5% (inactive)

Question: For `O=C1c2cc([N+](=O)[O-])ccc2-c2cc(Cl)c(NC(=O)C(F)(F)F)cc21`, which growth is on record?
Answer: 110% (inactive)

Question: For `CCCNC(=O)Oc1ccc(/C(=C(/C)Cc2ccc(OC)cc2)c2ccc(OCCN3CCCCC3)cc2)cc1`, which growth is on record?
Answer: 85.6% (inactive)

Question: Which growth does the source give for `CC(=O)CCS(=O)c1ccccc1` (centres undefined) here?
Answer: 105% (inactive)

Question: Which growth does the source give for `N#CC1=C(N2CCOCC2)NC2c3ccccc3Sc3ccccc3N2C1=N` (centres undefined) here?
Answer: 98.9% (inactive)

Question: `CC(C)(C)OC(=O)N1C/C(=C\c2ccccc2)C(=O)/C(=C/c2ccccc2)C1` was tested. Which growth did it give?
Answer: 98.3% (inactive)

Question: For `N#Cc1ccc(NC2c3ccccc3CC2O)cc1` (centres undefined), which growth is on record?
Answer: 106% (inactive)

Question: How did the growth turn out when `CC([C@H]1CCC2C3CCC4C[C@@H](N)CC[C@]4(C)C3CC[C@@]21C)N(C)C` (some centres undefined) was run?
Answer: -6.67% (active)

Question: How did the growth turn out when `CCN(CC)c1ccc2nc3ccc(N=Nc4ccc(O)cc4)cc3[n+](-c3ccccc3)c2c1` was run?
Answer: 61.3% (inactive)

Question: `CC(C)CSc1nc(-c2ccc(F)cc2)c(C#N)c(N2CCCCC2)n1` was tested. Which growth did it give?
Answer: 89.8% (inactive)

Question: How did the growth turn out when `Cc1ccc(C(=O)Nc2ccc(CN3CCN(C)CC3)c(C(F)(F)F)c2)cc1C#Cc1cnc(N)c2ccc(C#N)cc12` was run?
Answer: 8.81% (active)

Question: `CCCCCN1CCN(C(CC(=O)c2ccccc2)C(=O)c2ccccc2)CC1` (centres undefined) was tested. Which growth did it give?
Answer: 97.6% (inactive)

Question: Which growth does the source give for `COc1ccc2cc(C(C)C(=O)Nc3ccc(S(=O)(=O)Nc4cc(C)on4)cc3)ccc2c1` (centres undefined) here?
Answer: 103% (inactive)

Question: Which growth does the source give for `CSC1=Nc2c(c(C)c(-c3ccccc3)n2CCCCl)C2=NC(=O)CN12` here?
Answer: 30.8% (inactive)

Question: With `Oc1ccc([S+](c2ccc(O)cc2)c2ccc(O)cc2)cc1` as the molecule, how does the growth read?
Answer: 105% (inactive)

Question: With `Oc1ccc2ccccc2c1/C=N\Nc1ccccn1` as the molecule, how does the growth read?
Answer: -22.5% (active)

Question: `CCCNC(=O)Oc1ccc(/C(=C(/CC)Cc2ccccc2)c2ccc(OCCN(CC)CC)cc2)cc1` was tested. Which growth did it give?
Answer: -35.3% (active)
